# Screening results (PubChem BioAssay)
# Shown are actives, neighbours in structure and some others; about 1.4% of the full set was active somewhere.
# Yeast superoxide – caloric restriction mimetics inhibiting age-related superoxide in yeast. S. cerevisiae aged cells, superoxide DHE fluorescence; hits give low values. 0.18% of 330,000 active. superoxide response (% of plate mean), % at 10 µM;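 active = superoxide response under a set limit, about three screen SD below normal, cut at about 65% in these data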;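 also: yeast aged for seven days with compound at 30 °C before DHE staining; 100% = average MFI of all compound-treated wells on the plate with controls excluded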
# MIN6 prolif – inducers of beta-cell replication in MIN6 cells | MIN6 cells proliferation, ATPlite luminescence, 48 h; cells starved in 0.2% serum; 100% = growth in 10% serum | proliferation, % at 10 µM | 0.29% of 330,000 active;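 active = compounds whose signal lies at least 3.5 SD above the mean of all wells on their plate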;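 also: 0% = DMSO-treated cells in low-serum medium and 100% = 10% serum control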
# HSV replic up – HSV replication enhancement. AID 1956. 0.005% of 220,000 active. HSV replication augmentation in cells, fold increase. maximum fold increase; in the data active = maximum fold increase above about 1.5; tested in PC3 cells
# Cardio protect – myocardial damage modulation in H9c2 cells; AID 588492; protection from H2O2 cell death, % at 20 µM; 0.63% of 360,000 active; H9c2 cardiomyocytes, H2O2 injury protection, ATPLite, 2 h;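 active = compounds giving at least 50% protection of heart cells from peroxide-induced death in the single-dose screen, raw or plate-pattern-corrected value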;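 also: 0% = DMSO wells with peroxide and 100% = DMSO wells without peroxide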
# V-ATPase pHluor – alters yeast V-ATPase proton transport | response, % at 10 µM | 0.37% of 350,000 active | S. cerevisiae, pHLuorin cytosolic pH fluorescence; in the data active = response mostly above about 7.3%, no sharp cut-off; inactive = mostly below about 5.4%; also: actives read high
# pCIP destab – p/CIP protein destabilization. F442A p/CIP-EGFP cells, EGFP fluorescence, 16 h. Q05BA5. 0.01% of 290,000 active. AID 1984. decrease of EGFP signal, % at 10 µM;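 active = EGFP signal decrease of at least 30% at 10 µM or well 3 SD below plate mean, unless failing retest; inactive = the rest, including hits failing retest or dose response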
# Target sequence (Q05BA5 1-1403): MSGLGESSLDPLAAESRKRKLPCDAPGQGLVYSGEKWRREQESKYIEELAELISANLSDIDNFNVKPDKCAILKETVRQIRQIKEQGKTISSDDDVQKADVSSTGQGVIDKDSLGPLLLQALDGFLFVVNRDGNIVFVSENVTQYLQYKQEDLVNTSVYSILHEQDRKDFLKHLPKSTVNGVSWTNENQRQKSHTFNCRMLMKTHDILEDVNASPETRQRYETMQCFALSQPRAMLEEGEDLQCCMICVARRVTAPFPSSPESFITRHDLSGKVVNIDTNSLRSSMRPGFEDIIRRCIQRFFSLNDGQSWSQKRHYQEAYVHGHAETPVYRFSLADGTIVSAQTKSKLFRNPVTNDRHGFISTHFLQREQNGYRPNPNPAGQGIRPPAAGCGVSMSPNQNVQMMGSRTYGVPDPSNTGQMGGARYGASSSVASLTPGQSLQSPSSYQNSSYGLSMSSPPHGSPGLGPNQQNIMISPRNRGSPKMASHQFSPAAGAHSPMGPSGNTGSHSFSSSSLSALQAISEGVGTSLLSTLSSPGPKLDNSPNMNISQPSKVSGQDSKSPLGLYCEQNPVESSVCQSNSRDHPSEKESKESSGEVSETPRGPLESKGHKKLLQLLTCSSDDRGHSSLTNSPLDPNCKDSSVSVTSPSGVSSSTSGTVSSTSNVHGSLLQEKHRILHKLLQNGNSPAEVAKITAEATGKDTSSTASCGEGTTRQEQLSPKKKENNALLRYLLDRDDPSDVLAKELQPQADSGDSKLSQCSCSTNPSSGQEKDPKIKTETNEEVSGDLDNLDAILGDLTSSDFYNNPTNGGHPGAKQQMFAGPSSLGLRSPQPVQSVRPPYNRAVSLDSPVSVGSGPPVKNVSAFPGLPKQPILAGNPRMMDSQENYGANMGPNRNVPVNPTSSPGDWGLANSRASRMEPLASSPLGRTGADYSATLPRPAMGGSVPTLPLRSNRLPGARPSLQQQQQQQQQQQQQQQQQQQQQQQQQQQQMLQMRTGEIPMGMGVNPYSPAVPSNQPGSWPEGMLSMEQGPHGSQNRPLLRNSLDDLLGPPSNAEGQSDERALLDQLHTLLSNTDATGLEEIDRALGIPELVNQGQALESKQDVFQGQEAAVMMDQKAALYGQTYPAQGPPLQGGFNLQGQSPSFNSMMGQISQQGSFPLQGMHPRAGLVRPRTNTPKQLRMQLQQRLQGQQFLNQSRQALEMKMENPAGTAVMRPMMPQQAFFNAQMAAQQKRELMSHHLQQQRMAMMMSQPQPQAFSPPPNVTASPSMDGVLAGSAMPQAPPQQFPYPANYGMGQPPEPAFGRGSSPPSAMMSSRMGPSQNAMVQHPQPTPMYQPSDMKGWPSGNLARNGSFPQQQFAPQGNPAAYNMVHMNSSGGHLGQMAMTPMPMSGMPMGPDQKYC
# CR mimetic CP – yeast aging superoxide inhibition, cherry pick confirmation. S. cerevisiae aging, superoxide DHE fluorescence; hits give low values. AID 434994. 1% of 850 active. shares compounds with Yeast superoxide. superoxide response (% of plate), % at 10 µM;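 active = superoxide signal below 65% of the plate average of sample wells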;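 also: cells aged with compound for 7 days at 30 degrees C before staining; 100% equals mean DHE fluorescence of all compound wells on the plate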
# DHE counter – counter-screen for compounds affecting DHE oxidation and fluorescence in yeast; AID 435000; 850 tested, under 10 active; shares compounds with Yeast superoxide; fluorescence response, % at 10 µM; S. cerevisiae BY4741, flow cytometry; hits give low values;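 active = fluorescence response below 15%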;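 also: percent of the mean fluorescence averaged over all compound wells on the plate; lower means stronger quenching of DHE signal or ROS scavenging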
# An asterisk follows results filed as active; i = inactive; . = no result shown.
SMILES,Yeast superoxide,MIN6 prolif,HSV replic up,Cardio protect,V-ATPase pHluor,pCIP destab,CR mimetic CP,DHE counter
Cc1ccc(COc2ccc(CNCCCN3CCCCCC3=O)cc2)cc1,98,-1,.,-4,-3,10,.,.
COc1ccccc1NC(=O)CSc1ccc(-c2ccc(-n3ccnc3)cc2)nn1,99,-1,.,3,-1,.,105,90
Cc1ccc(S(=O)(=O)N2CCCC2)cc1C(=O)O,111,1,i,1,0,-9,92,93
c1cncc(-c2nc(NCc3ccc4c(c3)OCO4)c3ccccc3n2)c1,86,-5,i,14,3,-5,.,.
CN(C)CCNc1ncnc2c1cnn2-c1ccc(Cl)cc1,108,-5,i,-4,0,0,101,99
Cc1ccc(S(=O)(=O)N2CCCC2C(=O)O)cc1 (configuration not stated),92,0,i,-7,1,-7,.,.
CCCCN(C)S(=O)(=O)c1ccc(C(=O)Nc2nnc(C3=COCCO3)o2)cc1,118,-2,i,3,-1,1,99,110
O=C(COC(=O)c1cc(S(=O)(=O)N2CCOCC2)cs1)c1ccccc1,64*,-1,i,-2,-2,2,108,112
COc1ccc(C)cc1NC(=O)CSc1ccc(-c2ccccn2)nn1,131,-1,.,47,0,2,122,93
Clc1cccc(-c2ccc(C=Nc3ccc(N4CCOCC4)cc3)o2)c1,53*,.,i,-8,4,5,93,96
CC1(C)CC(=O)C=C(Nc2ccc(F)c(Cl)c2)C1,62*,-3,.,-2,0,1,99,95
COc1ccc(S(=O)(=O)Nc2cc(Cl)ccc2OC)cc1,89,.,i,-8,1,-4,109,108
CC1(C)CC(N2CN(C3CCCCC3)CC2=O)CC(C)(C)N1,61*,-1,i,2,-1,-5,118,110
CSc1ccc(CNCCCN(C)C)cc1,107,0,i,12,-1,-4,.,.
O=C(NC1CCCCCCC1)c1cc([N+](=O)[O-])ccc1Cl,63*,-4,.,9,2,-9,101,92
CCOC(=O)c1cc(=O)n(Cc2ccccc2C)c2ccccc12,61*,-2,i,-9,1,-1,98,94
CCOC(=O)c1cccc(S(=O)(=O)N2CCCC2)c1,93,0,i,-8,-2,-9,107,91
CC1(C)C(=O)CC[C@@]2(C)[C@H]1CC[C@@]1(C)CC3=C(CC[C@@H]12)[C@@]1(C)CCC(=O)C(C)(C)[C@@H]1CC3,64*,-8,.,.,.,.,95,100
COc1ccc(C(C)(C)C)cc1NC(=O)c1cc(S(=O)(=O)N(C)C)ccc1N1CCCC1,95,0,i,-4,1,-8,.,.
COc1ccc(NC(=O)Cn2c(=O)oc3ccccc32)cc1,103,-1,i,0,-2,-7,.,.
Cc1c(NC(=O)C23CC4CC(CC(C)(C4)C2)C3)c(=O)n(-c2ccccc2)n1C,96,2,i,-1,0,-12,.,.
COc1cccc(NC(C(=O)Nc2cccc(C(C)=O)c2)c2ccccc2)c1 (configuration not stated),60*,0,i,-4,-4,-12,94,106
CC1(C)CSC(=S)N1S(=O)(=O)c1ccccc1,58*,-3,i,-8,0,-9,102,93
NC(=O)CC1C(=O)N(c2ccc(Cl)cc2)C(=S)N1NC(=O)c1cccc(F)c1 (configuration not stated),21*,1,.,0,-1,-10,99,107
O=C(O)c1cccc(N/N=C/c2cc(Br)cc(Br)c2O)c1,97,-6,i,13,8,14,.,.
CC(=O)NC12CC3CC(C1)CC(C(=O)Nc1c(C)n(C)n(-c4ccccc4)c1=O)(C3)C2,62*,1,.,8,0,-20,97,108
COc1ccc(CCNC(=O)c2ccncc2)cc1OC,91,-2,i,-4,-1,19,.,.
Cc1ccccc1S(=O)(=O)NCC1CCCO1 (configuration not stated),102,-2,.,8,3,0,.,.
